From PubChem BioAssay (NCATS)
Records with an inconclusive call do not appear. Where a call stands in place of a potency, no number is given. Calls of active or inactive are those of the source. Calls come from the whole dose curve; as a rule, active = well fitted cell-killing curve with a large enough effect; inconclusive = small, poorly fitted or top-dose-only effect, or effect the other way; inactive = no such curve, though single readings can be large or run the other way.

Experiments:
[1] = Viability qHTS for spleen associated tyrosine kinase inhibitor (SYKi) naive MV4-11 cells (AID 1963823); settings: MV4-11 AML viability, CellTiter-Glo luminescence, 72 h; series mostly up to 45 µM; note: nearly all actives have a fitted effect of over 40% in size
How it was run: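 Luminescence from CellTiter-Glo, developed 10 min at room temperature, gave viability of MV4-11 cells never exposed to SYK inhibitor. Cells (500/well) had been incubated with compounds for 72 hr under standard culture conditions.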

[2] = Viability qHTS for spleen associated tyrosine kinase inhibitor (SYKi) drug resistant MV4-11 cells (AID 1963824); settings: SYKi-resistant MV4-11 viability, CellTiter-Glo, 72 h; series mostly up to 45 µM; note: nearly all actives have a fitted effect of over 35% in size
How it was run: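 SYK inhibitor-resistant MV4-11 AML cells, 500 per well, added to predispensed compounds and incubated 72 hr at 37 C, 5% CO2. Viability measured by CellTiter-Glo luminescence after 10 min at room temperature.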
Potency is the fitted concentration of half-maximal effect.

O=C(Nc1ccn[nH]1)c1c(F)cccc1F
Potency [1]: inactive | Potency [2]: inactive

CC1(C)[C@@H](O)CC[C@]2(C)[C@H]3CC=C4[C@@H]5C[C@](C)(C(=O)O)CC[C@]5(C)CC[C@@]4(C)[C@]3(C)CC[C@@H]12
Potency [1]: inactive | Potency [2]: inactive

Cc1ccc(C)c(NS(=O)(=O)c2cc(C(=O)Nc3ccccc3-c3ccccc3)ccc2C)c1
Potency [1]: 23.1 µM (active) | Potency [2]: 16.4 µM (active)

CC1=CC(=O)CC(C)(C)C1/C=C/C(C)O[C@@H]1O[C@H](CO)[C@@H](O)[C@H](O)[C@H]1O[C@@H]1OC[C@](O)(CO)[C@H]1O (some centres not stated)
Potency [1]: inactive | Potency [2]: inactive

COC(=O)C1=COC(OC2OC(CO)C(O)C(O)C2O)C2C1C=CC2(O)CO (configuration not stated)
Potency [1]: inactive | Potency [2]: inactive

C[C@@H]1C(=O)O[C@H]2CC34[C@H]5C[C@@H](C(C)(C)C)C36[C@@H](OC(=O)[C@@H]6O)OC4(C(=O)O5)[C@]21O (some centres not stated)
Potency [1]: inactive | Potency [2]: inactive

CC1=C(C(=O)O)/C(=C\CO[C@@H]2O[C@H](CO)[C@@H](O)[C@H](O)[C@H]2O)C(OC(=O)/C=C\c2ccc(O)cc2)C1 (some centres not stated)
Potency [1]: inactive | Potency [2]: inactive

CCOc1ccc(CCNC(=O)c2cc3sc(Cl)cc3n2C)cc1OCC
Potency [1]: inactive | Potency [2]: 1.64 µM (active)

CS(=O)(=O)c1ccc([C@@H](CC2CCCC2)C(=O)Nc2nccs2)cc1
Potency [1]: 8.33 µM (active) | Potency [2]: 7.42 µM (active)

C=C1C(=O)OC2CC3(C)C(O)C(=O)C=C(C)C3CC12 (configuration not stated)
Potency [1]: 23.1 µM (active) | Potency [2]: 7.31 µM (active)

O=C(/C=C/c1ccc(O)c(O)c1)O[C@H]1[C@@H]2C=CO[C@@H](O[C@@H]3O[C@H](CO)[C@@H](O)[C@H](O)[C@H]3O)[C@@H]2[C@@]2(CO)O[C@@H]12
Potency [1]: inactive | Potency [2]: inactive
